From PubChem BioAssay (NCI) come the findings set out here.

Compounds without any hit were thinned out: in the full panel of roughly 83,000, 20% have a hit.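 Cell lines were cultured in 96-well plates, exposed to a single compound concentration, and assessed for percent growth 48 hours later.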 Values without a mark were called inactive. Activity calls are given as the source filed them. Rule for the calls: active = growth percent below 10; inactive = the rest.

Among the test systems are SR leukemia; RPMI-8226 leukemia; OVCAR-8 ovarian; OVCAR-5 ovarian; OVCAR-4 ovarian; SK-OV-3 ovarian; IGROV1 ovarian; OVCAR-3 ovarian; HS 578T breast; NCI/ADR-RES ovarian.
Holding throughout (assay): NCI-60 one-dose screen, 48 h (100 = growth as untreated, 0 = no growth, -100 = all killed)
Common to all, as to conditions: 10 µM unless noted

Regarding `CNC(=O)c1ccccc1Oc1nc(Nc2cc(OC)c(OC)c(OC)c2)ncc1Br`, the growth with SR leukemia is 42.9%; in the test with RPMI-8226 leukemia, 73.1%; with OVCAR-8 ovarian, 72.2%; in the test with OVCAR-5 ovarian, 71.2%; in the test on OVCAR-4 ovarian, 49.5%; with SK-OV-3 ovarian, 70.1%. Also, the growth in the test with IGROV1 ovarian is 46.8%; in the test on OVCAR-3 ovarian, 66%; in the test with HS 578T breast it was 69.2%; with NCI/ADR-RES ovarian, 66.8%.

For the molecule `COc1cc(C2c3cc(OC(C)=O)c(OC)cc3CC3C(=O)OCC32)ccc1OC(C)=O` (stereo not given), the growth is 108% with SR leukemia; 93.1% with RPMI-8226 leukemia; 111% in the test with OVCAR-8 ovarian; 93.9% with OVCAR-5 ovarian; 99.2% in the test on OVCAR-4 ovarian; 111% in the test on SK-OV-3 ovarian. Also, the growth in the test with IGROV1 ovarian is 111%; with OVCAR-3 ovarian, 121%; in the test on HS 578T breast, 123%; in the test with NCI/ADR-RES ovarian, 106%.

Turning to `Cn1ccnc1C(=O)/C=C/c1ccc(C(=O)Nc2ccc(Cl)cc2)cc1`, the growth in the test with SR leukemia is -8.67% (active); with RPMI-8226 leukemia, -8.46% (active); in the test with OVCAR-8 ovarian, 14.3%; in the test on OVCAR-5 ovarian it was 12.6%; in the test with OVCAR-4 ovarian, 18.1%; in the test on SK-OV-3 ovarian, 42.2%. The growth in the test with IGROV1 ovarian was -22.4% (active); in the test with OVCAR-3 ovarian, -12.8% (active); in the test on HS 578T breast, 18.4%; in the test on NCI/ADR-RES ovarian, 5.79% (active).

`COc1ccc(Nc2ncc(Br)c(NCCCNC(=O)c3cccs3)n2)cc1`: the growth with SR leukemia was 31.5%; with RPMI-8226 leukemia, 27.3%; in the test on OVCAR-8 ovarian, 32.7%; in the test with OVCAR-5 ovarian it was 60.6%; in the test with OVCAR-4 ovarian, 57.7%; with SK-OV-3 ovarian, 49.2%. Moreover, the growth in the test on IGROV1 ovarian was 21%; in the test on OVCAR-3 ovarian, 26.6%; in the test with HS 578T breast it was 30.9%; in the test on NCI/ADR-RES ovarian, 46.5%.

As to `COC(=O)[C@@H](CCCCNC(=O)[C@]12CCC(C)(C)C[C@@H]1C1=CC[C@@H]3[C@@]4(C)C/C(=C/c5ccco5)C(=O)C(C)(C)[C@@H]4CC[C@@]3(C)[C@]1(C)CC2)NC(=O)[C@]12CCC(C)(C)C[C@@H]1C1=CC[C@@H]3[C@@]4(C)C/C(=C/c5ccco5)C(=O)C(C)(C)[C@@H]4CC[C@@]3(C)[C@]1(C)CC2`, the growth in the test with SR leukemia was 87.9%; with RPMI-8226 leukemia it was 100%; in the test on OVCAR-8 ovarian, 104%; with OVCAR-5 ovarian, 108%; in the test with OVCAR-4 ovarian, 127%; in the test on SK-OV-3 ovarian, 106%. For the same molecule, the growth in the test on IGROV1 ovarian is 107%; in the test on OVCAR-3 ovarian, 115%; in the test on HS 578T breast, 104%; in the test on NCI/ADR-RES ovarian it was 112%.

Consider `N#Cc1ccc(O)c(C2=NCC(c3cccc(Oc4ccccc4)c3)O2)c1` (stereo not given), for which the growth in the test with SR leukemia was 19.7%; in the test with RPMI-8226 leukemia, 28.1%; in the test with OVCAR-8 ovarian it was 12.9%; in the test with OVCAR-5 ovarian, 55.5%; with OVCAR-4 ovarian, 18.3%; in the test with SK-OV-3 ovarian, -1.44% (active). Further, the growth with IGROV1 ovarian was 19.2%; with OVCAR-3 ovarian, 27.3%; with HS 578T breast, 52.6%; with NCI/ADR-RES ovarian it was 2.42% (active).

With `NC(Cc1ccc(O)c([N+](=O)[O-])c1)C(=O)O` (stereo not given), the growth in the test on SR leukemia was 89.1%; with RPMI-8226 leukemia it was 95%; in the test on OVCAR-8 ovarian, 103%; in the test on OVCAR-5 ovarian, 107%; in the test on OVCAR-4 ovarian it was 95.2%; in the test with SK-OV-3 ovarian it was 115%. The growth is 85% with IGROV1 ovarian, 105% with OVCAR-3 ovarian, 98.4% in the test with HS 578T breast and 99% in the test on NCI/ADR-RES ovarian.

In the case of `Cc1ccc(-c2nc(N3CCCNCC3)c3oc(-c4ccc(C)cc4)nc3n2)cc1`, the growth in the test on SR leukemia is -44.5% (active); with RPMI-8226 leukemia it was -51% (active); in the test with OVCAR-8 ovarian it was -58.6% (active); in the test on OVCAR-5 ovarian, 78.5%; in the test on OVCAR-4 ovarian, 2.2% (active); in the test on SK-OV-3 ovarian it was 98.1%. Besides, the growth with IGROV1 ovarian was 12.2%; in the test with OVCAR-3 ovarian, -67.7% (active); in the test with HS 578T breast it was 110%; in the test on NCI/ADR-RES ovarian it was 16.3%.

As to `CCN(CC)c1ccc(\C=N/N=C(N)/C(N)=N\N=C/c2ccc(N(CC)CC)cc2)cc1`, the growth with SR leukemia was 87.6%; in the test with RPMI-8226 leukemia, 99%; with OVCAR-8 ovarian it was 99%; in the test with OVCAR-5 ovarian it was 126%; with OVCAR-4 ovarian it was 110%; in the test on SK-OV-3 ovarian, 102%. In addition, the growth with IGROV1 ovarian was 105%; with OVCAR-3 ovarian it was 115%; in the test with HS 578T breast, 103%; in the test on NCI/ADR-RES ovarian it was 101%.

Take `N=C(N)c1ccc(-c2ccc(-c3ccc(Cl)c(Cl)c3)s2)nc1`: the growth is 3.84% (active) in the test with SR leukemia; -8.11% (active) with RPMI-8226 leukemia; -19.9% (active) in the test on OVCAR-8 ovarian; 20.1% in the test on OVCAR-5 ovarian; 16.3% in the test on OVCAR-4 ovarian; 86.6% in the test on SK-OV-3 ovarian. Further, the growth with IGROV1 ovarian was -40.6% (active); with OVCAR-3 ovarian, -77.8% (active); with HS 578T breast it was 67.6%; in the test on NCI/ADR-RES ovarian it was 82.9%.

`COc1ccc(Nc2ncc(Br)c(NCCCNC(=O)C3CCCC3)n2)cc1`: the growth with SR leukemia is 47%; in the test with RPMI-8226 leukemia, 49.3%; in the test with OVCAR-8 ovarian, 36.7%; with OVCAR-5 ovarian, 54.6%; with OVCAR-4 ovarian, 56.7%; in the test with SK-OV-3 ovarian, 30.6%. The growth is 14.1% in the test with IGROV1 ovarian, 46.6% in the test on OVCAR-3 ovarian, 29.2% with HS 578T breast and 51.5% in the test on NCI/ADR-RES ovarian.

Consider `COc1ccc(C(O)c2cc3c(N)c(C(=O)Nc4cccc(Br)c4)sc3nc2C)cc1` (stereo not given), for which the growth in the test on SR leukemia is 8.67% (active); in the test on RPMI-8226 leukemia it was 10.9%; with OVCAR-8 ovarian, 13.1%; in the test with OVCAR-5 ovarian, 11.2%; with OVCAR-4 ovarian, 39.7%; in the test on SK-OV-3 ovarian, 17.9%. For the same molecule, the growth in the test with IGROV1 ovarian was 11.4%; in the test on OVCAR-3 ovarian, 3.84% (active); with HS 578T breast it was -6% (active); in the test on NCI/ADR-RES ovarian, 13.1%.
